Screens deposited in PubChem by National Center for Advancing Translational Sciences (NCATS).
DRD3 antagonist: qHTS of D3 Dopamine Receptor Antagonist: qHTS; hit rate 2.5% among 360,000; max response, negative = inhibition, %; D(3) dopamine receptor (Homo sapiens), P35462; D3R cells, DiscoveRx beta-arrestin luminescence, antagonist mode; stronger effect = lower value; in the data active means max response below about -50%; inconclusive means no clear call, values can overlap the other calls; further: on the % scale 0 is the no-effect control and ±100 the full control effect
Target sequence (P35462 whole entry, looked up): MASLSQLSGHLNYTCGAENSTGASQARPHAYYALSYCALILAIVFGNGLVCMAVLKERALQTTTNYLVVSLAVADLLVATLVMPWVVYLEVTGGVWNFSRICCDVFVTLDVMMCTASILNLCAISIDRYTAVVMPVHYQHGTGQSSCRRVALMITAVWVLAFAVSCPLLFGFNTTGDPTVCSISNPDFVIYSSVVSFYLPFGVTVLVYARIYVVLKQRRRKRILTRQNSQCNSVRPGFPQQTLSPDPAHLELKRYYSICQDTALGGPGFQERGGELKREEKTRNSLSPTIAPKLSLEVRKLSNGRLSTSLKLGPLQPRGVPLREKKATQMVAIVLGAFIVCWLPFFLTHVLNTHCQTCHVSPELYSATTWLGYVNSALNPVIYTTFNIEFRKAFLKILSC
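Cells expressing the human receptor were seeded at 1500 cells/well, incubated overnight at 37 degrees C in 5% CO2, then exposed to library compounds with dopamine controls for 90 minutes at 37 degrees C before luminescent detection.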
DRD3 agonist: qHTS of D3 Dopamine Receptor Agonist: qHTS. D(3) dopamine receptor (Homo sapiens), P35462. D3R DiscoveRx beta-arrestin cells, luminescence, 90 min. max activation, %. hit rate 0.58% among 410,000. AID 652048, 2013; in the data active means max activation above about 30%; further: 0% is about no effect
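Agonist-mode cell screen: cells plated at 1500/well and incubated overnight at 37 °C, then exposed to library compounds for 90 min at 37 °C. Detection reagent was added for 30–60 min at room temperature, and luminescence was read.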
TDP1 cell noCPT: qHTS for Inhibitors of human tyrosyl-DNA phosphodiesterase 1 (TDP1): qHTS in cells in absence of CPT. hit rate 15% among 420,000. AID 686978, 2013. Potency, µM (series often up to 46.2 µM), for inactives: top-dose activity change, negative = growth inhibition, usual class: inhibitors. DT40 Tdp1-/- hTDP1 cells, no CPT, ATP luminescence, 48 h; further: potency means the concentration at half of the fitted maximal effect; on the % scale 0 is the no-effect control and ±100 the full control effect; nearly all actives have a fitted effect of over 55% in size
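Compound effects on proliferation are scored in DT40 Tdp1-/-;hTDP1 cells in the absence of CPT. ATP levels (CellTiter-Glo luminescence) are recorded after a ≥48 hr, 37 °C incubation.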
DT40 TDP1 CPT: qHTS for Inhibitors of human tyrosyl-DNA phosphodiesterase 1 (TDP1): qHTS in cells in presence of CPT; chicken DT40 Tdp1-/-;hTDP1 cells + 20 nM CPT, ATP luminescence, 48 h; Potency, µM (highest dose often 46.2 µM), for the others: at the top dose activity change, negative = growth inhibition, hits mostly inhibitors; hit rate 12% among 420,000; AID 686979, 2013; further: potency means the concentration at half of the fitted maximal effect; on the % scale 0 is the no-effect control and ±100 the full control effect; nearly all actives have a fitted effect of over 55% in size
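Chicken DT40 Tdp1-/- cells complemented with human TDP1, 400 cells/well, exposed to compounds plus 20 nM camptothecin for at least 48 h at 37 C; viability read as ATP content by CellTiter-Glo luminescence.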
ClpP mod: qHTS Assay for Activators of ClpP | AID 651965, 2013 | hit rate 1.9% among 340,000 | Potency, µM (titrated, usually from 57.5 µM), for inactives: at the highest dose activity change, negative = active | purified B. subtilis ClpP, FRET peptide cleavage, 20 min; active means well fitted falling curve with a large enough effect; inconclusive means small, poorly fitted or top-dose-only effect; inactive means no such curve, though single readings can be large or run the other way; further: potency means the concentration at half of the fitted maximal effect; the source files actives as falling curves though it sought activators and does not explain the sign; nearly all actives have a fitted effect of over 65% in size
Target sequence (P80244 whole entry, looked up): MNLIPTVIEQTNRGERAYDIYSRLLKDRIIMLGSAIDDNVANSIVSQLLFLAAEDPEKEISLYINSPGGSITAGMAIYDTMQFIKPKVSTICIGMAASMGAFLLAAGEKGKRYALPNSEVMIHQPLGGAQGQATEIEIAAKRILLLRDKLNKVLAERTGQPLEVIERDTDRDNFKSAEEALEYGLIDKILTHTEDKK
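Purified B. subtilis ClpP, 10 microg/mL final in Tris/HCl pH8 with KCl, BSA, glycerol and Tween-20, cleaved an Abz/nitrotyrosine-quenched decapeptide. Fluorescence (ex 320, em 430) was read at 0 and 20 min at room temperature. Delta was normalized to 5.8 microM ADEP and DMSO/no-enzyme controls.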
IL1B secr inh: qHTS for Inhibitors of Inflammasome Signaling: IL-1-beta AlphaLISA Primary Screen | activity change, % at 57.5 µM | THP-1 LPS/ATP IL-1B secretion, AlphaLISA, 16 h; stronger effect = lower value | hit rate 4.7% among 360,000; in the data active means activity change below about -50%; inconclusive means mostly about -30% to -49%; further: on the % scale 0 is the no-effect control and ±100 the full control effect
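Secreted IL-1B measured by AlphaLISA bead assay after 16 h compound exposure of THP-1 cells; compounds (final up to 57.5 uM) added 1 h before LPS (250 ng/mL) and ATP (1.25 mM) stimulation; lower signal means less secretion.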
* hit, by the source's call; ? = inconclusive; nt = no result given; [ ] = another dose, or the depositor's remark. Compounds with a hit are over-represented: about 21% of the library has one in this group of screens. Unless noted, the call rests on the fitted dose curve; in most records, active means well fitted inhibition curve with a large enough effect; inconclusive means small, poorly fitted or top-dose-only effect; inactive means flat fitted curve, though single readings scatter.

SMILES	DRD3 antagonist	DRD3 agonist	TDP1 cell noCPT	DT40 TDP1 CPT	ClpP mod	IL1B secr inh
COCc1c(C(=O)N2CCN(C(C)C)CC2)cnn1-c1nccc(-c2cc(C)sc2C)n1	nt	nt	-11.4%	3.4%	nt	nt
Cc1[nH]n(-c2ccccc2)c(=O)c1C(C[N+](=O)[O-])c1ccc(Br)cc1 (configuration not stated)	-23.7	-7.7	9.2µM*	11.6µM*	-1.0%	-15.0
Cc1ccc(NC(=O)N2CCN(c3ccccn3)CC2)cc1	4.3	12.0	-0.2%	-8.0%	?	-5.9
CCOC(=O)c1cc(-c2ccccc2)n(CCC(=O)N2CCN(c3ccccc3OC)CC2)c1C	14.0	2.5	8.2µM*	11.6µM*	1.2%	?
Cc1nc(C)n(CC(O)COc2ccc3cc(Br)ccc3c2)n1 (configuration not stated)	-14.9	3.8	?	?	-0.9%	-14.9
CN(C)c1ccnc(-n2cccc2/C=N/OCc2ccccc2)c1C#N	?	2.2	?	-12.7%	14.1µM*	9.6
CC12CCC(C(=O)N(CCCCN3CCN(Cc4ccccc4)CC3)C1=O)C2(C)C (configuration not stated)	-74.3*	-11.0	-28.2%	-18.2%	nt	-20.8
Cn1c(C(=O)NCc2ccc(F)cc2)cc2cc(S(=O)(=O)N3CCCCC3)ccc21	nt	-13.3	11.6µM*	23.1µM*	-0.3%	nt
Cc1c(C(=O)OC2CCCCC2)sc2nc[nH]c(=O)c12	22.3	0.2	-2.2%	-29.9%	28.2µM*	17.9
CCOC(=O)Cc1cc(=O)n2[nH]c(C)c(-c3ccccc3)c2n1	-20.9	-1.8	?	?	?	7.9
COCCCNC(=O)Cn1c(=O)n(-c2cccc(C)c2)c(=O)c2c3c(sc21)CN(C(C)=O)CC3	nt	-3.1	8.7%	9.5%	1.1%	nt
Cc1cccc(NC(=O)CCn2nc(C)c3c(C)n(-c4ccccc4)nc3c2=O)c1C	nt	-4.0	-4.6%	4.1%	-2.5%	nt
COc1ccc(C(=O)CC(=O)C(=O)Nc2ccc(C)cc2Cl)cc1	-64.0*	7.9	16.4µM*	?	-0.6%	10.7
O=C(NCC(c1cccnc1)N1CCN(c2ccc(F)cc2)CC1)c1cccc(Cl)c1 (configuration not stated)	20.7	3.8	10.3µM*	16.4µM*	-0.9%	-22.2
Cc1cc2nc(-c3ccc(F)cc3)c(CC3CCCCC3)n2c(C)c1Br	0.0	-4.8	20.6µM*	?	-0.7%	35.9
COc1cc(OC)cc(C(=O)N2CCN(Cc3ccc4c(c3)OCO4)CC2)c1	-4.3	-5.6	1.7%	-12.1%	1.4%	nt
COc1ccccc1NC(=O)COC(=O)Cc1c[nH]c2ccccc12	-4.1	-5.1	2.8%	-25.9%	1.2%	29.0
O=C(NCC1CC1)C1(C(F)(F)F)CC(CCc2ccccc2)CCCO1 (configuration not stated)	-16.9	-21.7	20.6µM*	20.6µM*	0.9%	-2.4
Nc1c(Br)cc(Br)c2c1C(=O)c1c(cccc1S(=O)(=O)O)C2=O	-55.1*	-17.4	?	-7.7%	nt	-15.9
O=C1C2CC=CCC2C(=O)N1c1ccc(NCCc2ccccc2)c([N+](=O)[O-])c1 (configuration not stated)	-15.2	2.0	23.1µM*	?	1.7%	17.7
COc1cc(CNCCO)cc(Cl)c1OCc1ccc(Cl)cc1Cl	-29.2	-9.0	20.6µM*	?	nt	-83.4*
COC(=O)CCS(=O)(=O)c1cc(Cl)ccc1Cl	18.0	9.5	-0.1%	-1.7%	-0.1%	-5.5
COc1ccc(C2CC3(O)NC(=O)C(C#N)(C3C)C2(C#N)C#N)cc1 (configuration not stated)	19.8	1.9	9.6%	1.2%	0.0%	-4.6
NC(=O)C1CCN(C(=O)COc2ccc(S(=O)(=O)NCc3ccccc3)cc2Cl)CC1	0.0	4.6	8.2%	?	-1.0%	25.9
CC(=O)Nc1ccc(S(=O)(=O)c2ccnc3cc(Cl)ccc23)cc1	?	-10.2	9.2µM*	11.6µM*	0.2%	-102.6*
SMILES	DRD3 antagonist	DRD3 agonist	TDP1 cell noCPT	DT40 TDP1 CPT	ClpP mod	IL1B secr inh
COc1ccccc1Oc1ccc(-c2cnc3ccccc3n2)cc1[N+](=O)[O-]	1.2	6.2	7.31µM*	23.1µM*	nt	-5.0
COc1ccc(N=c2cc(-c3ccc(OC)cc3)oc3ccccc23)cc1	40.3	0.0	23.1µM*	?	-1.5%	nt
CCOc1ccccc1NC(=O)c1cccc(NC(=O)c2ccco2)c1	21.2	-1.9	1.64µM*	1.46µM*	1.7%	5.4
Cc1ccsc1C(=O)OCC(=O)NCc1ccc(Cl)cc1	-8.3	-4.6	-0.7%	-22.7%	-3.3%	6.2
COc1ccc(/C=N/NC(=O)c2cccc(NC(=O)c3ccccc3Cl)c2)cc1OC	-11.6	0.0	?	-11.6%	nt	21.6
O=C1[C@@H]2Cc3c([nH]c4ccccc34)C(c3ccccc3)N2C(=O)CN1C1CCN(Cc2ccccc2)CC1 (some centres not stated)	-11.3	-15.0	16.4µM*	16.4µM*	nt	-65.5*
O=C(NCC1CC1)c1ccc(-n2ccnc2)c2ccoc12	-17.4	-12.3	-1.7%	-14.1%	-1.7%	6.1
CCc1ccc(-c2nc3c(c(SCc4ccccc4F)n2)Cc2c(CO)cnc(C)c2O3)cc1	nt	6.3	5.2%	-0.8%	-2.8%	nt
CC1=CC(=O)C(C(C)C)=CC1=NC(=O)c1ccc(C)cc1	1.1	0.7	2.06µM*	2.31µM*	1.2%	14.9
COc1ccnc(CSC(N)=Nc2ccccc2C(F)(F)F)c1	-10.1	-11.0	14.6µM*	25.9µM*	0.6%	3.4
O=S1(=O)CCO[C@H]2Cc3ccccc3[C@H]2N1Cc1ccccc1Br	3.9	0.0	23.1µM*	?	1.7%	-1.1
CC(C)CN1C(=O)c2ccc(NC(=O)c3cccs3)cc2C1=O	-0.3	11.9	18.4µM*	?	28.2µM*	-52.3*
CCOc1ccc(/C=N/NS(=O)(=O)c2ccc(C)cc2)cc1OC	-1.5	3.1	-15.0%	-12.8%	0.8%	-0.1
COCc1cccc(-c2csc(C(NC(C)=O)c3cccc(OC)c3)n2)c1 (configuration not stated)	19.3	8.3	?	-23.9%	1.6%	10.1
